From PubChem BioAssay AID504326 (The Scripps Research Institute Molecular Screening Center, 2011)
Screen size: about 340,000 compounds; about 990 (0.29%) were called active. Many of the other results were omitted from the sample, so actives are more common in it than they were. A number with no mark means an inactive call. Cut-off read from the data, not from the text of the source: active = activation above about 18%; inactive = the rest.

Target: Mu-type opioid receptor (Homo sapiens) + Delta-type opioid receptor (Homo sapiens) (UniProt P35372+P41143)
Sequence (P35372 whole entry, looked up): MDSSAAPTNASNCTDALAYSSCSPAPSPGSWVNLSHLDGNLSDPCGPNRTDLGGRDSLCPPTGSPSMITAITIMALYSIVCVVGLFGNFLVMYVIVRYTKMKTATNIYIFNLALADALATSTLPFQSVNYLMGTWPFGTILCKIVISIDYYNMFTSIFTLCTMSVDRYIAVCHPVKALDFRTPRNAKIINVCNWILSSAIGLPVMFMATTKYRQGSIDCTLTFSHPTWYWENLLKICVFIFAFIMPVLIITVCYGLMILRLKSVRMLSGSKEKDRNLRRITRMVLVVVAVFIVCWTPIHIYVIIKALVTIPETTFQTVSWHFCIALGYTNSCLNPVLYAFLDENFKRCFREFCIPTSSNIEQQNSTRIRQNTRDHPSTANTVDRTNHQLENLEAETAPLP
Sequence (P41143 whole entry, looked up): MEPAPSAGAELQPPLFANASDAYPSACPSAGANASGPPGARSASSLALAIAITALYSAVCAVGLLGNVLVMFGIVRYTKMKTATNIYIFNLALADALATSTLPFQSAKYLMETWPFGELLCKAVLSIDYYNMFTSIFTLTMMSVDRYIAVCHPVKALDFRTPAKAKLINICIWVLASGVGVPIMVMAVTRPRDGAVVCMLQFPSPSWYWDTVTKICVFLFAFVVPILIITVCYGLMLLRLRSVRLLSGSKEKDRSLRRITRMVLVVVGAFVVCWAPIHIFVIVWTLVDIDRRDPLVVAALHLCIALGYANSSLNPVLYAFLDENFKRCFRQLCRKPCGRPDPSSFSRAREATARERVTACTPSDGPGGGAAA
Assay: inducers of mu-delta opioid receptor heterodimers – cell-based, luminescence, primary screen (AID 504326);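 note: 0% = vehicle-treated cells and 100% = reference agonist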
Conditions: cells, OPRM1-OPRD1 heterodimerization, at 9.3 µM, active compounds read high

For `COC1C(O)C(C)OC(OC2CCC3(C=O)C(CCC4C3CCC3(C)C(C5=CC(=O)OC5)CCC43O)C2)C1O` (stereo not given), the activation was 82.9% (active).
In the case of `C[C@]12CC[C@H](O)C[C@H]1CC[C@@H]1C2CC[C@]2(C)[C@@H](C3=CC(=O)OC3)[C@@H](O)C[C@]12O` (stereo not given in full), the activation is reported as 62.4% (active).
In the case of `CCOC(=O)C1(CCc2ccccc2)CCN(Cc2ccco2)CC1`, the activation is reported as 23.8% (active).
`CCC1(C)CC(CCNCc2ccc(N(C)C)cc2)(c2ccc(F)cc2)CCO1` (stereo not given) was tested, and the activation was 125% (active).

Point of comparison: `COc1ccc(C2NCc3ccc4c(c3-n3cccc32)OCO4)cc1OC` (stereo not given), activation -3.63%. Against it:
- COc1cc2nc(N3CCN(C(=O)[C@@H]4CCCO4)CC3)nc(N)c2cc1OC — higher, -0.16%
- CC1(C)C(c2ccccc2)=NC(c2cccnc2)=[N+]1[O-] — lower, -4.09%
- CC(=O)OC1C2(CC3N4C(=O)C5(CO)SSC4(CC31O)C(=O)N5C)OC(C)C(C)(C)C2=O (stereo not given) — lower, -23.2%
- C[C@]12CCC3C(CC[C@H]4C[C@@H](O)CC[C@]34C)C1CC[C@@H]2O (stereo not given in full) — higher, -1.31%
- C[C@]12CCC3C(CC[C@H]4C[C@@H](O)CC[C@]34C)C1C[C@@H](O)[C@H]2O (stereo not given in full) — higher, -2.9%
- CCOP(=O)(OCC)C(NC(=O)NC)C(N)=O (stereo not given) — higher, -3.11%
- c1cc2c(cc1C1OCC3C(c4ccc5c(c4)OCO5)OCC13)OCO2 (stereo not given) — higher, 1.03%
- Cn1c(O)c(C=NCCCC(=O)O)c(=O)n(C)c1=O — higher, -1.29%
- CCOC(=O)C1(Cc2ccc(Cl)cc2)CCN(C(C)CCn2cccn2)CC1 (stereo not given) — higher, 0.28%
- CCOC(=O)C1(c2ccccc2)CCN(CC(O)c2ccc(NC(C)=O)cc2)CC1 (stereo not given) — higher, 3.27%
- NC(=O)Cn1cc(C(=O)c2ccccc2F)c2ccccc21 — higher, -3.05%
- c1ccc2sc(C3CCCNC3)nc2c1 (stereo not given) — higher, -2.28%
- COC(=O)C1=C(c2c(C)noc2C)C[C@@H]2CC[C@H]1N2C(=O)NCc1ccc2c(c1)OCO2 — higher, -2.32%
- CCCCC(=O)N/N=C/c1c(O)n(CC)c(=S)n(CC)c1=O — higher, 0.54%
- O=C1NC(=O)C(CCOc2ccccc2)(CCc2ccccc2)C(=O)N1 — higher, -1.87%
